Data on 104 molecules can be found in ChEMBL document CHEMBL1201862, “PubChem BioAssay data set” (2004).

The campaign covered roughly 400,000 compounds. About 2,100 (0.53%) were called active. Roughly 14% stayed inconclusive and do not appear here. No rule for the calls is given here. This excerpt belongs to a sample that is enriched for actives.

Chain of Ataxin-2 (Homo sapiens) (Q99700 whole entry): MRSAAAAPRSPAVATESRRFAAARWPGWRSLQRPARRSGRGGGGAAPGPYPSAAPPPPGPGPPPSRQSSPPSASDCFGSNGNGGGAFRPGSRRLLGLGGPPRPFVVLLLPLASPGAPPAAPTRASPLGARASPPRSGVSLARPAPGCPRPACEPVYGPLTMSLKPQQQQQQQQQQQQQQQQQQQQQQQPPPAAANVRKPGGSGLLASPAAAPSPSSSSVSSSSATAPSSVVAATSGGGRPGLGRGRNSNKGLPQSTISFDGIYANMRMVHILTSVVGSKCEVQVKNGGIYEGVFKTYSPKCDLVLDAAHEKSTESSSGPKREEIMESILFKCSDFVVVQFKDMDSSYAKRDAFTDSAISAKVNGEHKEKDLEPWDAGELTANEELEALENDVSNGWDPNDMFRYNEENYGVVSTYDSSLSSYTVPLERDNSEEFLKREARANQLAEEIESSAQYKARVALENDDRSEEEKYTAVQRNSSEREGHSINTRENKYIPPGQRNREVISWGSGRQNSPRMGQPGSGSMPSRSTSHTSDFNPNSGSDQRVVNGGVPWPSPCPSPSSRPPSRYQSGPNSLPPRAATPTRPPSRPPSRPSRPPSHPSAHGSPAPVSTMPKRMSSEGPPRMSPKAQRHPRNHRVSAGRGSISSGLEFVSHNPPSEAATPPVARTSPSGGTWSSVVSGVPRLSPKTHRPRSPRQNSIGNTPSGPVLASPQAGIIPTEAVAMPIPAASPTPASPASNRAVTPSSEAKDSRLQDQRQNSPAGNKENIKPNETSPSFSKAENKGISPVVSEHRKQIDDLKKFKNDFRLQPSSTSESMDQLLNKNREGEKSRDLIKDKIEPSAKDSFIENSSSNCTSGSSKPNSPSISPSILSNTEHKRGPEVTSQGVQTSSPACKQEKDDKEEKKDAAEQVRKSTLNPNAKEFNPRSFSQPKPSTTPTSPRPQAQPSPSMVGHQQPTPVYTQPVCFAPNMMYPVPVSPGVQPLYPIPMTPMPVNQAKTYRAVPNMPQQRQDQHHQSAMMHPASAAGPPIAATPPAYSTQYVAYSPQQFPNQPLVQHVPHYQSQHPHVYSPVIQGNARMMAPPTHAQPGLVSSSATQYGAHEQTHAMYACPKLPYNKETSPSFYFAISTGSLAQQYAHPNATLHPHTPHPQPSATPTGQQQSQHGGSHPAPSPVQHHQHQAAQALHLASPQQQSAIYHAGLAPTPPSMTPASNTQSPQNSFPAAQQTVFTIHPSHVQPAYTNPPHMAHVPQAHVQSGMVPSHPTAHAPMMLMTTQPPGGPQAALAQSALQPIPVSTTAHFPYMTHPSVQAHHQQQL

The assay has as its target Ataxin-2 (Homo sapiens) (UniProt Q99700). Description: qHTS for Inhibitors of ATXN expression. The class given is functional. Background: Quantitative high-throughput screening tests each substance at several concentrations.
For the molecule `CCN(CC)CCCNc1cc(C)c(C#N)c2nc3ccccc3n12`, the Potency entry is “inactive”.
Take `COc1cccc(NC(=O)Cn2cc(C(=O)C3CCCCC3)c3ccccc32)c1`: the Potency was 39.8 µM (active).
To `Cc1ccc(/C=C2\Oc3c(ccc(O)c3CN3CCN(CCO)CC3)C2=O)cc1` belongs “inactive”; to `Cc1ccccc1Nc1cccc2nonc12`, “inactive”.
As to `Oc1ccc2c(c1)OCC1(O)Cc3cc(O)c(O)cc3C21` (centres undefined), the Potency is 39.8 µM (active).
The result for `O=C1C=CC(=O)N1CCNc1ncc(C(F)(F)F)cc1Cl` reads 35.5 µM (active).
As to `COc1ccc(-n2nc3c(N4CCCC(C(=O)NCCc5ccccc5C)C4)nnc(C)c3c2C)cc1` (centres undefined), the Potency was 20 µM (active).
To `FC(F)(F)c1ccc(Cl)c(-n2c(S)nnc2-c2cc(C3CC3)[nH]n2)c1` belongs “inactive”; to `O=C1C=C(NCCc2ccccc2)C2(CCCCC2)O1`, “inactive”.
For `COc1ccc(N/C=C2/C(=O)N(c3cccc(C)n3)C(=O)c3ccccc32)c(OC)c1`, the Potency result is “inactive”.
Regarding `C=CC[C@@H](CC(=O)N[C@@H](CO)Cc1ccccc1)C(=O)N[C@H](COC(=O)[C@@H](CC=C)CC(=O)OC(C)(C)C)Cc1c[nH]c2ccccc12`, the Potency was 28.2 µM (active).
As to `CNC(=S)N/N=C/c1c2ccccc2c(Cl)c2ccccc12`, the Potency entry is “inactive”.
With `Cc1cc(C)cc(OCC(=O)NC2CCCc3ccccc32)c1` (centres undefined), the Potency result is “inactive”.
The result for `COc1cccc2sc3cc(NCC[C@@H]4CCCN4C)ccc3c(=O)c12` reads “inactive”.
To `O=C(Nc1ccccc1)Nc1cccc2nsnc12` belongs “inactive”.
The result for `COC(=O)c1c(C(=O)OC)c2c(-c3ccccc3)cc3cccc1n32` reads “inactive”.
Turning to `Cc1ccc(-n2cc(CNCCCn3cccn3)c(-c3cccc(C)c3)n2)cc1`, the Potency is 20 µM (active).
To `COC(=O)Cc1c(C)c2cc3c(c(C)c2oc1=O)OCN(CCc1ccc(F)cc1)C3` belongs “inactive”.
Turning to `O=C(CSc1nc2cc(Cl)c(Cl)cc2[nH]1)c1ccc2c(c1)OCO2`, the Potency result is “inactive”.
For the molecule `CCC(CC)c1nnc(NC(=O)CSCc2c(C)noc2C)s1`, the Potency entry is “inactive”.
To `O=C1NC[C@H](CCCCN2C[C@H](Cc3ccccc3)N(CCc3ccccc3)C(=O)C2=O)N(CCC2CCCCC2)C1=O` belongs 20 µM (active); to `COc1ccc(NC(=O)CN2CCN(c3ccccc3)CC2)cc1`, “inactive”; to `Cc1sc(-c2ccccn2)nc1OC(=O)c1ccc(F)cc1F`, “inactive”.
To `Cc1ccc(Sc2nc(C)c([N+](=O)[O-])c(C)c2C#N)cc1` belongs “inactive”; to `CCCCCOc1ccc(Br)cc1CSC(=N)N`, 35.5 µM (active); to `Cc1cc(C(=O)O)ccc1-c1ccc(/C=C2\NC(=O)N(Cc3ccccc3Cl)C2=O)o1`, “inactive”.
Consider `Cc1ccc(C(=O)COC(=O)c2cccc(NC(=O)c3ccc(Cl)cc3Cl)c2)cc1`, for which the Potency is 35.5 µM (active).
The result for `C=CCN1C=C/C(=C\C=C(C#N)C#N)c2ccccc21` reads 6.7 µM (active); that for `COc1ccc(C(=O)Nc2nc3n(n2)C(c2ccccc2)C=C(c2ccccc2)N3)cc1` (centres undefined), “inactive”; that for `O=C(NCc1cccnc1)/C(=C\c1ccc(-c2cccc(Cl)c2)o1)S(=O)(=O)c1ccccc1`, 31.6 µM (active).
As for `COc1ccc(C2C3=C(CCCC3=O)N(CC(=O)O)C3=C2C(=O)CCC3)cc1Cl`, the Potency entry was “inactive”.
To `CNC(=O)NC(=O)C(C)OC(=O)c1c2c(nc3ccccc13)/C(=C/c1cccs1)CC2` (centres undefined) belongs “inactive”.
The result for `O=S(=O)([N-]c1nc2ccccc2nc1-[n+]1ccn(Cc2ccccc2)c1)c1ccc(Cl)cc1` reads “inactive”.
To `CC(=O)c1cc2c(C)cc(=O)oc2cc1O` belongs “inactive”; to `CCN(CC)CCN(C(=O)CCS(=O)(=O)c1ccccc1)c1nc2c(C)cc(C)cc2s1`, 44.7 µM (active).
For the molecule `COC(=O)c1ccc(NC(=O)c2cccc(N3C(=O)C4C5C=CC(C6CC56)C4C3=O)c2)cc1` (centres undefined), the Potency is 39.8 µM (active).
For the molecule `CCCN(CCC)S(=O)(=O)c1ccc(C(=O)OCCN2C(=O)c3cccc4c(N5CCOCC5)ccc(c34)C2=O)cc1`, the Potency entry was “inactive”.
The result for `CCOCCCn1/c(=N/C(C)=O)c(C(=O)OCC)cc2c(=O)n3ccccc3nc21` reads “inactive”; that for `COc1ccc(CN(C)C(S)=Nc2ccc(Cl)cc2)cc1`, “inactive”.
Turning to `CCCCCCNC(=O)O[C@H]1Cn2c(=O)n(CCCCCC)c(=O)n2[C@@H]2CN(S(=O)(=O)c3ccc(C)cc3)C[C@]12O`, the Potency is 25.1 µM (active).
The result for `O=C1/C(=C/Nc2nnc(CCCO)[nH]2)c2ccccc2C(=O)N1c1ccccc1Cl` reads “inactive”.
The result for `CCCCCCc1cc2cc(S(=O)(=O)c3ccc(C)cc3)c(=O)oc2cc1O` reads “inactive”; that for `Cc1nn2c(NCCN(C)C)c3c(nc2c1-c1ccccc1)CCCC3`, 35.5 µM (active); that for `Cc1noc(C)c1COc1ccc(C(=O)NCCc2ccc(S(N)(=O)=O)cc2)cc1`, “inactive”.
`CCS(=O)(=O)Nc1cc2c3c(c1)CCC(=O)N3CCC2`: the Potency entry was “inactive”.
Regarding `COc1ccccc1NC(=S)NC(=O)CCc1ccccc1`, the Potency entry was “inactive”.
The result for `CCc1cc(S)n2c(nc3ccccc32)c1C#N` reads “inactive”; that for `O=c1cc(-c2ccccc2)oc2ccc(O)cc12`, “inactive”; that for `Cc1c(CCC(=O)NC2CC2)c(=O)oc2cc(O)ccc12`, “inactive”.
As to `Cc1cccc(/N=c2\oc3cc(O)ccc3cc2C(N)=O)c1`, the Potency result is “inactive”.
The result for `CCCOc1ccc(-c2c(=O)n(OCC(=O)OCC)c3ccccc3[n+]2[O-])cc1` reads “inactive”; that for `O=[N+]([O-])c1cccc(S(=O)(=O)NC2CC3CCC2C3)c1` (centres undefined), “inactive”; that for `O=C(NC1CCCCCC1)c1cc2c(=O)n3ccccc3nc2s1`, “inactive”.
With `Cc1ccc([N+](=O)[O-])cc1N/C=C1\CCCCC1=O`, the Potency result is “inactive”.
The result for `COc1ccccc1/C=C/C(=O)OCC(=O)NCc1ccc2c(c1)OCO2` reads “inactive”; that for `COc1cccc(-n2cnnc2SCC(=O)NC2CC2)c1`, “inactive”; that for `CC(C)(C)OC(=O)NCCc1nnc(S(=O)(=O)Cc2ccc(Cl)cc2Cl)o1`, 17.8 µM (active).
As to `CCCCCc1c2c(cc(O)c1C(=O)O)OC(=O)c1c(cc(OC)cc1C(=O)CCCC)O2`, the Potency was 21.2 µM (active).
To `Cc1ccn2c(Nc3ccccc3C)c(-c3ccccn3)nc2c1` belongs 15.8 µM (active); to `Cc1ccc(CS(=O)(=O)c2ncc(Cl)c(C(=O)Nc3nc4ccc(C)cc4s3)n2)cc1`, 22.4 µM (active); to `CCCCCCN1C[C@H](n2cc(-c3ccc(F)cc3)nn2)[C@@H](O)C[C@@H]1c1ccc(Cl)cc1`, 22.4 µM (active).
To `CC(=O)c1sc2nsc(SCCN3CCOCC3)c2c1N` belongs “inactive”; to `COc1ccc(OC)c(/N=C/c2c(O)oc3ccccc3c2=O)c1`, “inactive”; to `N#CC1=C(N)OC2=C(CC/C2=C\c2ccccc2)C1c1ccccc1` (centres undefined), “inactive”.
In the case of `COc1ccc(Nc2nc(N)c([N+](=O)[O-])c(NC3CCCCC3)n2)cc1`, the Potency was 31.6 µM (active).
To `COc1cc(/C=C(\C#N)c2nc3ccccc3[nH]2)ccc1OCc1ccc(F)cc1` belongs “inactive”; to `COc1ccccc1NC(=O)/C=C/C(N)=O`, 39.8 µM (active); to `CCOC(=O)C1=C(C)NC(=O)NC1c1ccc(N2CCC(c3ccccc3)=N2)cc1` (centres undefined), “inactive”.
In the case of `O=[N+]([O-])c1ccc(CSc2ncnc3ccccc23)cc1`, the Potency entry was “inactive”.
To `Cc1cc(N2CCN(C)CC2)nc2ccc(NC(=O)CCC3CCCC3)cc12` belongs “inactive”.
To `CCN(CCCNC(=O)c1cc(Nc2ccccc2OC)nc2ccccc12)c1cccc(C)c1` belongs “inactive”; to `COc1c(C)cc(Br)cc1C(=O)Nc1ccccc1N1CCN(C(=O)c2ccccc2)CC1`, “inactive”; to `CCOC(=O)/C(=C\C=C1/Sc2ccccc2N1CC)C(C)=O`, “inactive”.
Regarding `Cc1ccc2[nH]c3c(c2c1)CCCC3NCCO` (centres undefined), the Potency result was “inactive”.
To `O=c1c2ccccc2nc(/C=C/c2c[nH]c3ccccc23)n1CCO` belongs “inactive”; to `COc1ccc(-c2cc(C(=O)OCC(=O)Nc3cc(C)on3)c3ccccc3n2)cc1OC`, “inactive”.
With `C[n+]1c(/C=C/c2ccc(O)cc2)ccc2ccccc21`, the Potency is 26.7 µM (active).
The result for `O=C(OCC(=O)N1CCN(c2ccc(F)cc2)CC1)c1cnc2ccccc2n1` reads “inactive”; that for `COc1ccc(Cn2c(C)nc3ccc([N+](=O)[O-])cc3c2=O)cc1`, “inactive”.
For the molecule `CCOC(=O)c1c(-c2ccccc2)oc2ccc(OCC(O)CNCCN(C)C)cc12` (centres undefined), the Potency entry is “inactive”.
The result for `CCN(CC)c1cc(C)c(C#N)c2nc3ccccc3n12` reads “inactive”; that for `COc1ccc(Br)cc1/C=C/C(=O)NC(=S)Nc1ccc(Cl)c(C(=O)O)c1`, “inactive”; that for `O=C(CSc1ncccn1)N/N=C/c1ccccc1[N+](=O)[O-]`, “inactive”.
The result for `O=C(CC1C(=O)NCCN1C(=O)Nc1ccc(F)cc1)Nc1ccc(F)cc1` (centres undefined) reads “inactive”; that for `N=C(Cc1ccc(Cl)cc1)NOC(=O)c1cccc2ccccc12`, 39.8 µM (active); that for `Cc1cc(=O)oc2cc(O[C@@H]3O[C@H](CO)[C@H](O)[C@H](O)[C@H]3O)ccc12`, “inactive”.
The result for `CN1C(=O)/C(=C\c2ccc(N(C)C)cc2)OC1=S` reads “inactive”; that for `CN(C(=O)c1cccc(NC(=O)Cc2ccc(NC(=O)C3CCCN(C(=O)CCc4ccccc4)C3)cc2)c1)C1CCCCC1` (centres undefined), 17.8 µM (active); that for `CC[n+]1c(/C=C/c2ccc(OC(C)=O)c(OC)c2)ccc2ccccc21`, 22.4 µM (active).
In the case of `CCOc1ccc2nc(NCCNS(=O)(=O)c3ccccc3)c(C#N)cc2c1`, the Potency result is “inactive”.
Turning to `CCCCCCCCN1C(=O)[C@H](CC(=O)NCc2ccc(OC)c(OC)c2)C[C@@]2(C(=O)OC)CCCCC=C12`, the Potency was 35.5 µM (active).
With `CC(C)(NC(=O)c1cc(Cl)c2ccccc2c1O)C(=O)O`, the Potency entry was “inactive”.
The result for `O=Cc1cn(CC(=O)N2CCc3ccccc32)c2ccccc12` reads “inactive”.
With `Cc1cc(C)c2ccc(N)nc2c1O`, the Potency is 39.8 µM (active).
To `Cc1cccc(Cl)c1OCCCn1ccnc1` belongs “inactive”; to `O=C(c1ccccc1)c1ccc(OCC(O)CNCc2ccc(F)cc2)cc1` (centres undefined), “inactive”.
To `CC(C)c1ccc(/C=C(/C#N)c2nnc(NC(=O)c3ccccc3)s2)cc1` belongs “inactive”; to `Cc1cccc(NS(=O)(=O)c2ccc(C)c(C(=O)NC3CCN(Cc4ccccc4)CC3)c2)c1`, “inactive”; to `CN1C2CCC1/C(=C/c1cccn1C)C(=O)/C2=C\c1cccn1C`, “inactive”.
The result for `COc1ccc(NC(=O)NS(=O)(=O)c2ccc(C)cc2)cn1` reads “inactive”.
Consider `Fc1ccc(Br)cc1C1C=C(c2ccc(Br)cc2)Nc2ncnn21` (centres undefined), for which the Potency result was “inactive”.
For the molecule `Cc1cccc(NC(=O)c2cc(-c3cc(Cl)ccc3O)[nH]n2)c1`, the Potency result is “inactive”.
To `O=C(OCn1ncc(Cl)c(Cl)c1=O)c1cccc(C(F)(F)F)c1` belongs 39.8 µM (active); to `CC1CCCCC12NC(=O)N(CC(=O)N(C)Cc1nc(O)c3ccccc3n1)C2=O` (centres undefined), “inactive”.
